The list is not random: actives were taken first. Their share in the collection is about 2.4%.
Nrf2 inh: blocks Nrf2 signaling | A549 ARE-Fluc reporter, luciferase luminescence, 18-24 h | Potency, µM (titrated, usually from 46 µM), without a hit: top-dose activity change, negative = inhibition, actives largely listed as inhibitors | 2.1% of 360,000 active | AID 504444; note: % is set by controls: 0 for no effect and ±100 for the full control effect; nearly all actives have a fitted effect of over 60% in size
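Nrf2 function is reported as luminescence of an ARE-controlled luciferase in A549 cells. Compounds were tested at several concentrations, and a CellTiter-Fluor read on the same wells flagged cytotoxicity.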
PINK1 expr mod: changes PINK1 expression. PINK1 immunofluorescence, high-content cytometry, 24 h. Potency, µM (highest dose often 76.6 µM), without a hit: at the highest dose activation (PINK1 increase), hits mostly activators. 0.2% of 410,000 active. AID 624263; active = well fitted activation curve with a large enough effect; inconclusive = small, poorly fitted or top-dose-only effect; cell line not stated here; note: % of control where 0% means no effect; nearly all actives have a fitted effect of over 65% in size
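PINK1 protein, normally rapidly degraded, was detected by immunofluorescence after 24 hour compound treatment of a stable cell line. Titration data (5 concentrations) came from laser-scanning cytometry, with CCCP-treated wells as controls.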
Epigenetic reg: regulators of epigenetic silencing causing reporter derepression in mouse cells; murine LDR cells, GFP reporter derepression, 30 h; Potency, µM (highest dose often 53.9 µM), for inactives: at the highest dose GFP activation, usual class: activators; 0.2% of 280,000 active; AID 1865; note: % of control where 0% means no effect; nearly all actives have a fitted effect of over 60% in size
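Reporter derepression read as number of fluorescent GFP-positive objects, 20-120 um in size, counted by laser-scanning cytometer. Mouse LDR line with an epigenetically silenced CMV-GFP locus; compound incubation 30 h, 37 C.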
A549 tox: A549 cytotoxicity, counter-screen for Nrf2 inhibitors | AID 504648 | 0.16% of 390,000 active | Potency, µM (top dose mostly 46 µM), without a hit: top-dose activity change, negative = cytotoxicity, usual class: inhibitors | A549 ARE-Fluc cells, CellTiter-Fluor viability, 18-24 h; note: % is set by controls: 0 for no effect and ±100 for the full control effect
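Cytotoxicity counterscreen: CellTiter-Fluor fluorescence was measured in A549 ARE_Fluc cells after 18-24 h of compound exposure in a concentration series. The subsequent BugLite luminescent read reports ARE-luciferase activity.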
Nrf2 activator: activators of Nrf2 (ARE) signaling. AREc32 ARE-luciferase reporter (MCF7-derived line), luminescence, 24 h. Potency, µM (highest dose often 46.1 µM), without a hit: at the top dose activation, most hits filed as activators. 0.31% of 410,000 active. AID 624171; note: % of control where 0% means no effect; nearly all actives have a fitted effect of over 65% in size
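Cells of the AREc32 ARE-luciferase line are plated in OPTI-MEM containing 5% FBS and left overnight at 37 deg C. Compounds are pinned in, incubation continues 24 hr, and firefly luciferase signal is then measured.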
Active calls of the source: *; ? = inconclusive; / = no result given; [ ] = dose if it differs, or a comment. Unless noted, calls come from the whole dose curve; as a rule, active = well fitted curve in the direction sought with a large enough effect; inconclusive = small, poorly fitted or top-dose-only effect, or another doubt; inactive = no such curve, though single readings can be large; an effect the other way counts as inactive or inconclusive. Potency is the fitted concentration of half-maximal effect.

SMILES	Nrf2 inh	PINK1 expr mod	Epigenetic reg	A549 tox	Nrf2 activator
Oc1ccc(NCc2ccc(OCc3ccccc3Cl)cc2)cc1	?	0%	0%	?	7.9µM*
c1cncc(OC2CCN(Cc3ccc4c(c3)CN(Cc3ccc5c(c3)OCCO5)CCO4)CC2)c1	/	1%	/	/	/
COc1ccc(NC(=O)Nc2ccccc2SC)cc1	?	-2%	0%	3%	2%
CCOC(=O)c1c(C)nc2sc3c(=O)n(-c4ccc(C(C)=O)cc4)cnc3c2c1-c1ccc(Cl)cc1	23µM*	-1%	1%	-19%	-1%
Cc1cccc(C)c1OCC(=O)Nc1cccc(S(=O)(=O)N2CCCC2)c1	15µM*	0%	/	-13%	0%
CC(NC(=S)NCCc1ccccc1)C(c1cccs1)N1CCN(Cc2ccccc2)CC1 (stereo unspecified)	-26%	16µM*	1%	-9%	0%
O=C(NC1CCCCCC1)c1ccc([N+](=O)[O-])s1	2.1µM*	17%	/	-4%	3%
O=C(/C=C/c1ccc(O)cc1)c1cccs1	/	/	-3%	/	/
CCN1C(=O)c2cccc3c(NC(=O)c4ccc5c(c4)OCCO5)ccc1c23	-12%	?	22µM*	20%	0%
COCC(=O)Nc1cc(C(=O)N2CCCOc3c(cccc3OC)C2)c2c(c1)nc(C1CCC1)n2C	/	1%	/	/	/
CCc1ccccc1NC(=O)c1ccc(Cn2nc(N3CCN(c4ccccc4)CC3)ccc2=O)o1	?	1%	-2%	-9%	-1%
O=C(CSc1nncc2ccccc12)N1CCCCC1	10µM*	2%	-1%	-3%	21%
CCCCCNCc1ccc(Cl)cc1	-1%	0%	0%	1%	0%
Cc1nn(C)cc1CN1CCOc2ccc(CN3CCC(Oc4cccnc4)CC3)cc2C1	/	-1%	/	/	/
O=C(C[N+]12CN3CN(CN(C3)C1)C2)c1ccc(O)c(O)c1	/	1%	/	/	/
CN(C)c1ccc(/C=C/c2ccnc3ccc(N)cc23)cc1	/	8%	/	/	/
CC(=O)Nc1cc(O)c2nonc2c1O	21µM*	0%	/	6.5µM*	/
CCN(CC)c1ccc2cc(-c3nc(-c4ccccc4F)no3)c(=O)oc2c1	?	3%	13µM*	4%	7%
O=C(c1ccccc1O)N(Cc1cccs1)Cc1cccs1	?	/	/	3%	/
COc1cc(/C=N\Nc2nc3ccccc3[nH]2)cc(OC)c1OC	5.8µM*	0%	1%	14%	-1%
N#C/C(=N\Nc1cccc(F)c1)C(=N)N1CCCCCC1	?	0%	5%	-24%	0%
O=C(OCn1ncc(Cl)c(Cl)c1=O)c1ccccc1Cl	23µM*	-3%	0%	/	?
Cc1cc(OCC(=O)Nc2cccc(S(=O)(=O)N3CCCC3)c2)ccc1Cl	16µM*	1%	/	-16%	3%
COCCCn1c(-c2ccc(S(=O)(=O)N3CCOCC3)cc2)csc1=Nc1ccccc1	16µM*	-1%	-2%	1%	3%
O=C(/C=C/c1cccc(Cl)c1Cl)OCC(=O)N1CCOCC1	-2%	-1%	/	2%	18µM*
SMILES	Nrf2 inh	PINK1 expr mod	Epigenetic reg	A549 tox	Nrf2 activator
CC(C)(CC(=O)NCc1ccc(Cl)cc1Cl)CC1=NS(=O)(=O)c2ccccc2N1	/	45µM*	1%	-7%	-4%
CCc1ccc2nc(Nc3nc(COC)cc(=O)[nH]3)nc(C)c2c1	-12%	0%[38.3 µM]	-1%	4%	0%
CN(C)CCCNc1ncnc2ccc(-c3ccc4c(c3)OCO4)cc12	?	/	/	11%	/
CCCN1C(=O)S/C(=C/c2ccc(N3CCOCC3)o2)C1=O	?	40µM*	10µM*	-10%	20%
O=C(c1ccc2c(=O)n(C3CCCC3)c(=S)[nH]c2c1)N1CCCCCC1	16µM*	4%	0%	-22%	-1%
COC(=O)C(Cc1c[nH]c2ccccc12)NC(=O)COc1cccc(C)c1 (stereo unspecified)	?	0%	-1%	2%	1%
O=C(COC(=O)c1ccccc1OCc1cccc(Br)c1)Nc1ccc(Br)cc1	/	1%	/	/	/
O=C(COc1ccccc1C(=O)OCC(=O)Nc1cccc2ccccc12)Nc1ccc(Br)cc1	/	0%	/	/	/
Cc1cccc2sc(NC(=O)C3CCN(S(=O)(=O)c4cc([N+](=O)[O-])ccc4Cl)CC3)nc12	12µM*	5%	-1%	?	9%
COc1ccc(-c2nc3sc(CCNC(=O)c4cccc(C(F)(F)F)c4)c(C)n3n2)cc1	/	6%	2%	-17%	5%
COCCN(C)C(=O)c1cnn(-c2nccc(-c3cc(OC)ccc3OC)n2)c1C	/	0%	/	/	/
O=C(N=Nc1c(O)[nH]c2ccccc12)c1cccc(S(=O)(=O)N2CCCCC2)c1	-9%	16%	1%	3%	0%
Cc1cccc(N2CCN(C(=O)CNC(=O)c3cccc([N+](=O)[O-])c3)CC2)c1C	23µM*	0%	/	-3%	0%
NC(=O)c1cc(S(=O)(=O)Nc2ccc(OC(F)(F)F)cc2)cs1	18µM*	0%	/	-3%	0%
Cc1ccc(OCC(=O)Nc2ccncc2)cc1C	/	2%	/	/	-1%
Cc1cc[n+](CC[n+]2ccc(C)cc2)cc1	13%	1%	/	-4%	0%
CCOC(=O)c1c(C)[nH]c(C(=O)OCC(=O)NC(C)(C)C)c1C	18µM*	5%	-3%	-10%	3%
COc1ccc(OCCN2CCN(C(=O)c3ccc(OC)c(OC)c3)CC2)cc1	23µM*	-1%	/	-19%	0%
O=C(Nc1nc2cc3c(cc2s1)OCCO3)c1ccc([N+](=O)[O-])o1	19%	-1%	/	-4%	7.1µM*
Cc1ccc(NS(=O)(=O)c2ccc3c(c2)CC(=O)N3C)cc1C	?	/	/	4%	/
COc1cccc2[nH]c3c(N4CCCCC4)ncnc3c12	?	0%[38.3 µM]	-6%	10%	2%
Cc1cc2c(s1)c1cnn(Cc3ccccc3Br)c(=O)c1n2C	5%	/	/	-11%	/
N#CC1=C(N)C(C#N)(C#N)[C@H](c2ccoc2)[C@H]2CN(Cc3ccccc3)CC=C12	/	?	1%	?	5%
O=C(CSc1nc2c(c(=O)[nH]1)CCC2)Nc1ccccc1F	-26%	-1%	0%	-1%	0%
C=CCn1c(C)c(/C=C/c2cc[n+](C)cc2)c2ccccc21	?	?	/	-21%	8%

Screening results from PubChem.
